# MCF10A rerep: A quantitative high throughput screen for small molecules that induce DNA re-replication in MCF 10a normal breast cells. Potency, µM (titrated, usually from 46.1 µM), without a hit: at the top dose activity, positive = re-replication, actives largely listed as activators. MCF 10A DNA re-replication, Hoechst nuclear intensity, 48 h. 350,000 compounds, 2.9% hits. AID 624296, 2012; further: potency means the concentration at half of the fitted maximal effect; % of control where 0% means no effect; nearly all actives have a fitted effect of over 50% in size
# SW480 rerep: A quantitative high throughput screen for small molecules that induce DNA re-replication in SW480 colon adenocarcinoma cells; SW480 DNA re-replication, Hoechst DNA content imaging, 48 h; Potency, µM (top dose mostly 46.1 µM), for the others: at the highest dose re-replication activation, most hits filed as activators; 340,000 compounds, 1.8% hits; AID 624297, 2012; further: potency means the concentration at half of the fitted maximal effect; % of control where 0% means no effect; nearly all actives have a fitted effect of over 55% in size
#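 Compounds, transferred as 23 nL by pin tool, were incubated with cells for 48 hr; DNA content per nucleus was then quantified by Hoechst staining and fluorescence plate imaging.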
# TDP1 cell noCPT: qHTS for Inhibitors of human tyrosyl-DNA phosphodiesterase 1 (TDP1): qHTS in cells in absence of CPT; DT40 Tdp1-/- hTDP1 cells, no CPT, ATP luminescence, 48 h; Potency, µM (titrated, usually from 46.2 µM), for the others: at the highest dose activity change, negative = growth inhibition, usual class: inhibitors; 420,000 compounds, 15% hits; AID 686978, 2013; further: potency means the concentration at half of the fitted maximal effect; on the % scale 0 is the no-effect control and ±100 the full control effect; nearly all actives have a fitted effect of over 55% in size
#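 Readout: luminescence from CellTiter-Glo after 30 min in the dark at RT. Cells: DT40 Tdp1-/- with stable hTDP1, 400/well. Exposure: compounds alone, ≥48 hr, 37 °C.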
# IL1B secr inh: qHTS for Inhibitors of Inflammasome Signaling: IL-1-beta AlphaLISA Primary Screen; THP-1 LPS/ATP IL-1B secretion, AlphaLISA, 16 h; stronger effect = lower value; activity change, % at 57.5 µM; 360,000 compounds, 4.7% hits; AID 743279, 2014; in the data active means activity change below about -50%; inconclusive means mostly about -30% to -49%; further: on the % scale 0 is the no-effect control and ±100 the full control effect
#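 Secreted IL-1B measured by AlphaLISA bead assay after 16 h compound exposure of THP-1 cells; compounds (final up to 57.5 uM) added 1 h before LPS (250 ng/mL) and ATP (1.25 mM) stimulation; lower signal means less secretion.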
# BCR signal inh: qHTS Assay to Find Inhibitors of Chronic Active B-Cell Receptor Signaling. 340,000 compounds, 0.05% hits. ABC-DLBCL IkBa-CBG/CBR reporter, luminescence ratio, 4 h. Potency, µM (series often up to 46.1 µM), for the others: at the highest dose activity change, negative = inhibition, actives largely listed as inhibitors. AID 493014, 2011; active means well fitted inhibition curve with a large enough effect in the signal ratio, with a control signal flat, not every such curve was filed as active; inconclusive means small, poorly fitted or top-dose-only effect, or effect the other way, or a change in a side signal; the % refers to the signal ratio;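 further: potency means the concentration at half of the fitted maximal effect; plate controls were basal doxycycline-induced cells for no effect and cells given 10 µM MG132 for full effect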
#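 Cell line TMD8 (human ABC DLBCL), stably expressing tet-inducible CBG68-IkBa fusion and CBR; IMDM/0.5% FBS; cpd up to 46 uM; dox induction, 4 h, 37C/5% CO2; dual luminescence; green/red ratio; MG132 control.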
# TDP1 cell CPT: qHTS for Inhibitors of human tyrosyl-DNA phosphodiesterase 1 (TDP1): qHTS in cells in presence of CPT | chicken DT40 Tdp1-/-;hTDP1 cells + 20 nM CPT, ATP luminescence, 48 h | 420,000 compounds, 12% hits | AID 686979, 2013 | Potency, µM (doses to about 46.2 µM), without a hit: at the highest dose activity change, negative = growth inhibition, actives largely listed as inhibitors; further: potency means the concentration at half of the fitted maximal effect; on the % scale 0 is the no-effect control and ±100 the full control effect; nearly all actives have a fitted effect of over 55% in size
#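 Chicken DT40 Tdp1-/- cells stably complemented with human TDP1 were seeded at 400 cells/well in medium containing 20 nM camptothecin, exposed to pin-transferred compounds, and grown at 37 °C for at least 48 hr. Viability was read as ATP luminescence.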
# * hit, by the source's call; u = inconclusive; x = no result shown; [ ] = another dose, or the depositor's remark. Rows were chosen to be rich in hits. Some 19% of all compounds tested hit in one or more screens of this group. Unless noted, the call rests on the fitted dose curve; in most records, active means well fitted curve in the direction sought with a large enough effect; inconclusive means small, poorly fitted or top-dose-only effect, or another doubt; inactive means no such curve, though single readings can be large; an effect the other way counts as inactive or inconclusive.
SMILES,MCF10A rerep,SW480 rerep,TDP1 cell noCPT,IL1B secr inh,BCR signal inh,TDP1 cell CPT
Cc1cc(=O)c(C(=O)c2ccccc2)c(C)o1,-0.7%,-10.4%,-9.6%,-8.0,x,-3.2%
CCN(CC)S(=O)(=O)c1ccc2c(c1)N(CC(=O)N1CCN(c3cccc(Cl)c3)CC1)C(=O)CO2,x,x,u,x,20.8%,16.4µM*
COc1ccccc1CN1CCCC2(CCN(S(=O)(=O)c3ccccc3)CC2)C1,x,x,-7.8%,x,x,-2.6%
CCCn1c2ccc(C)cc2c2nnc(SCCN3CCCCC3)nc21,u,u,20.6µM*,-66.3*,12.2%,18.4µM*
COc1ccc([C@H]2C[C@H](n3cc(-c4ccc(F)cc4)nn3)[C@@H](O)CN2C(=O)C2CCCCC2)cc1,x,x,18.4µM*,-6.8,x,u
CC(C)c1ccc(NC(=O)c2ccc(-c3ccnn3C)c3ccoc23)cc1,x,x,20.6µM*,15.3,x,16.4µM*
COc1ccc(CNC(=O)COC(=O)CN2C(=O)NC3(CCCC3)C2=O)cc1,-0.4%,-12.7%,15.4%,17.2,1.4%,23.6%
N=C1SCC(=O)N1c1ccccc1Cl,1.6%,-2.6%,-11.3%,39.6,-10.6%,19.5%
CCN(CC)S(=O)(=O)c1cccc(NC(=O)c2ccccc2Br)c1,-5.4%,0.6%,u,-4.9,-0.4%,-24.4%
O=C(CSc1ncc2c(n1)-c1ccccc1N(Cc1ccc(F)cc1)S2(=O)=O)NCc1ccccc1,x,x,-17.2%,x,x,-2.6%
COc1ccc(Br)c(Cn2c(C)c(C(=O)NCCC#N)sc2=O)c1,x,x,-23.6%,-8.4,x,-26.0%
CC(=O)Nc1nc(-c2ccccc2)c(-c2ccccc2)o1,-4.2%,-0.3%,-19.7%,-66.3*,11.2%,-21.2%
CCOc1ccc(S(=O)(=O)N(CC)CC)cc1NC(=O)c1ccc(N2CCCC2=O)cc1,u,4.0%,u,-23.6,0.1%,u
OCCN1CCN(Cc2cc(Cl)c3cccnc3c2O)CC1,u,3.26µM*,u,72.1,u,u
COc1ccccc1C(=O)NC(=O)COC(=O)Cn1cnc2c1c(=O)n(C)c(=O)n2C,10.6%,-16.8%,-16.5%,33.1,-0.1%,2.1%
O=C(O)c1cc(-c2cccnc2)nc2ccccc12,u,11.6%,-0.3%,7.3,-2.1%,1.3%
CCOC(=O)C1CCN(C(=O)c2ccc3nc(-c4ccc(OC)cc4)c(-c4ccc(OC)cc4)nc3c2)CC1,15.1%,11.8%,u,5.4,-1.5%,u
O=C(NCCc1ccc(C(F)(F)F)cc1)C1CC(=O)N(c2ccc3c(c2)OCCO3)C1 (stereo not given),24.1%,u,20.6µM*,21.0,-5.5%,u
COc1ccccc1OCCNC(=O)CCC(=O)N1CCOCC1,-0.4%,6.6%,1.0%,12.1,3.7%,0.6%
N#CCSc1n[nH]c2nc3c(c(=O)n12)C1(CCCCC1)Cc1ccccc1-3,16.4µM*,u,-23.4%,-26.2,7.3%,-10.9%
O=C(/C=C/c1cn(CC(O)CN2CCCCC2)c2ccccc12)c1ccccc1 (stereo not given),20.6µM*,20.6µM*,u,-86.7*,u,u
CN(C)S(=O)(=O)Oc1ccc(C(=O)Nc2cccc(C(F)(F)F)c2)cc1,5.3%,11.0%,14.6µM*,u,-19.2%,23.1µM*

# Source: PubChem BioAssay (National Center for Advancing Translational Sciences (NCATS))
